TROY signal inh = TROY signaling inhibition; 360,000 compounds, 0.98% hits; inhibition, % at 10 µM; Q293 LMP1-TROYcd NF-kB luciferase reporter, 4 h;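 active = compounds whose plate-normalised and pattern-corrected inhibition of the luciferase reporter signal at the single screening dose is 50% or more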
LMP1 NFkB inh = inhibitors of Epstein-Barr LMP1-induced NF-kappaB reporter. LMP1-induced NF-kappaB luciferase reporter cells, luminescence. inhibition, % at 12.5 µM. 350,000 compounds, 0.69% hits. AID 504558; in the data active = inhibition above about 41%;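 note: 0% = neutral control wells and 100% = reference inhibitor control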
EWS-Fli block = inhibitors of EWS/Fli oncoprotein transcriptional activity; 350,000 compounds, 0.67% hits; A673 NR0B1-luciferase reporter, viability-normalised; AID 651661; inhibition, % at 12.6 µM;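 active = mean inhibition of at least 50% after viability correction, with every replicate also passing that limit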;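 note: firefly luciferase signal divided by Alamar Blue viability fluorescence both relative to DMSO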
TWEAK-Fn14 inh = TWEAK-Fn14 signaling inhibition; TWEAK-stimulated Fn14 reporter cells, luciferase luminescence, 8 h; inhibition, % at 10 µM; 360,000 compounds, 2% hits; AID 1159606; in the data active = inhibition above about 50%
LGR2 inh = blocks bursicon-induced cAMP signaling via Drosophila LGR2 | HEK293 LGR2, CRE-luciferase, bursicon-stimulated, 4 h | inhibition, % at 9.99 µM | 380,000 compounds, 0.35% hits | AID 720647;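 active = drop in luminescence signal, shown as inhibition above about 50% in the replicate tests, limit read from the data, passing the limit was not always enough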;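 note: agonist challenge used bursicon conditioned medium at about half maximal strength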
* hit, by the source's call; u = inconclusive; x = not tested or not shown. Shown are actives, neighbours in structure and some others; about 2.5% of the full set was active somewhere.

SMILES | TROY signal inh | LMP1 NFkB inh | EWS-Fli block | TWEAK-Fn14 inh | LGR2 inh
CCO/N=C(\N)c1[nH]ncc1Br | -1 | -1 | -3 | 12 | -13
C[C@H](CO)N1C[C@H](C)[C@H](CN(C)Cc2ccc(-c3ccccc3)cc2)Oc2c(NC(=O)NC3CCCCC3)cccc2C1=O | x | x | 25 | x | 5
COc1ccc2c(c1)[C@H]1[C@H](CO2)[C@H](c2ccccc2)[C@]2(C)C(=O)Nc3cc(C)ccc3C(=O)N12 | 15 | -28 | 15 | -4 | 3
Cc1noc(C)c1NC(=O)Nc1ccc2c(c1)CC(=O)N([C@@H](C)CO)C[C@@H](C)[C@@H](CN(C)C(=O)Nc1c(C)noc1C)O2 | x | x | 1 | x | -13
CCCCC(=O)NC(c1ccc(OC)cc1)c1ccc2cccnc2c1O (configuration not stated) | 0 | 65* | 11 | 0 | 11
C[C@H]1CN([C@@H](C)CO)C(=O)Cc2cc(NC(=O)C3CC3)ccc2O[C@H]1CN(C)Cc1ccc(C(=O)Nc2ccccc2N)cc1 | x | x | 43 | x | 0
O=C(OCC(=O)N1CCCCC1)c1cccs1 | -2 | -7 | -33 | 23 | -9
CCCN(C)C[C@H]1OCCCC[C@H](C)Oc2ccc(NC(=O)NC3CCCCC3)cc2C(=O)N([C@@H](C)CO)C[C@H]1C | x | x | 2 | x | 2
C[C@@H]1CN([C@H](C)CO)C(=O)c2cc(-c3ccc(F)cc3)cnc2O[C@H]1CN(C)C(=O)Cc1ccccn1 | x | x | 0 | x | -8
CCOc1ccccc1NC(=O)c1nc(S(=O)(=O)Cc2ccccc2)ncc1Cl | 75* | -30 | u | 74* | 3
COCCNC(=O)CSC1=N/C(=C/c2ccc(Cl)c(Cl)c2)C(=O)N1c1ccccc1F | 23 | -3 | x | 57* | 4
CC(C)c1cn(CC[C@@H]2CC[C@H](NC(=O)C3CCC3)[C@H](CO)O2)nn1 | x | x | 1 | x | 1
Cc1cccc(N(Cc2ccccc2)C(=O)CCl)c1 | -11 | 2 | 52* | 41 | 24
COCCNC(=O)Cn1nc(-c2ccccc2F)ccc1=O | 6 | -7 | 0 | 51* | 4
C[C@H](CO)N1C[C@H](C)[C@@H](CN(C)C(=O)Nc2ccc(C(F)(F)F)cc2)OCCCC[C@H](C)Oc2ccc(NC(=O)Nc3cccc4ccccc34)cc2C1=O | x | x | -18 | x | -5
COC(=O)c1ccc(/C=C/c2nc3ccccc3c(=O)[nH]2)cc1 | -3 | -14 | 10 | 34 | -50
COc1ccc(/C(CC2OC(=O)c3ccccc32)=N\NC(N)=O)cc1 (configuration not stated) | -16 | 65* | -1 | 2 | 4
C[C@@H]1CN([C@H](C)CO)C(=O)c2cc(NC(=O)CCC(F)(F)F)ccc2O[C@@H](C)CCCCO[C@H]1CN(C)Cc1ccc(Cl)c(Cl)c1 | x | x | 0 | x | 0
COc1ccc(/C=C/C(=O)OCC(=O)Nc2ccc(C)cc2)cc1S(=O)(=O)N1CCOCC1 | -4 | -9 | -4 | 19 | -5
CS(=O)(=O)c1nc(-c2ccc(Br)cc2)cc(-c2ccccc2)c1C#N | 63* | 3 | x | 39 | x
O=C(N/N=C/c1ccc([N+](=O)[O-])o1)c1ccc(O)cc1 | 8 | -4 | 65* | -2 | 34
COc1cccc(NC(=O)N2C[C@H](O)COC[C@@H]3O[C@@H](CC(=O)NCCCN4CCOCC4)CC[C@H]32)c1 | x | x | x | x | 0
C[C@@H]1CN([C@@H](C)CO)C(=O)c2cc(NC(=O)Cc3ccccc3)ccc2O[C@H]1CN(C)C(=O)Nc1cccc2ccccc12 | x | x | 4 | x | 1
C[C@H](CO)N1C[C@H](C)[C@H](CN(C)C(=O)C2CC2)Oc2ncc(-c3ccccc3F)cc2C1=O | x | x | -21 | x | 5
COC(=O)c1ccc(Sc2nnnn2-c2ccccc2)c([N+](=O)[O-])c1 | 36 | -9 | x | 84* | x
SMILES | TROY signal inh | LMP1 NFkB inh | EWS-Fli block | TWEAK-Fn14 inh | LGR2 inh
CCCCCc1ccc(OCCC[n+]2ccccc2)c(CCCCC)c1 | 47 | 25 | 38 | 67* | 15
CCN(CC)S(=O)(=O)c1cc(NC(=O)c2ccc3c(c2)NC(=O)C(C)S3)ccc1C (configuration not stated) | 67* | 7 | 10 | 89* | 8
O=C(NCc1cccnc1)/C(=C\c1ccc(-c2cccc(Cl)c2)o1)S(=O)(=O)c1ccccc1 | 78* | -2 | x | 104* | 87*
CC(=O)N(C)C1=C(N2CCOCC2)C(=O)c2ccccc2C1=O | 32 | 30 | x | 74* | x
COc1ccc(-c2csc(N3C(=N)SCC3=O)n2)cc1 | 38 | -25 | x | 65* | x
C[C@@H]1CN([C@H](C)CO)C(=O)c2cc(N(C)C)ccc2O[C@@H](C)CCCCO[C@H]1CN(C)C(=O)Nc1ccc2c(c1)OCO2 | x | x | -4 | x | 5
